# Results filed as inconclusive are left out. Entries that show only a call come without a potency. Active and inactive are the calls of the source. The call rests on the fitted dose curve; in most records, active means well fitted cell-killing curve with a large enough effect; inconclusive means small, poorly fitted or top-dose-only effect, or effect the other way; inactive means flat fitted curve, though single readings scatter.
# Tested on: Tov112D
# Experiment: Primary qHTS to identify gynecologic anti-cancer compounds using libraries of approved drugs and bioactive compounds (AID 1345084); further: nearly all actives have a fitted effect of over 55% in size
# Conditions: Gynecologic cancer cell panel viability, ATPlite luminescence, 48 h; series mostly up to 57.5 µM
# Procedure, shortened: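 Luminescence from the ATPlite ATP-monitoring reagent indicates viable cell number; lower signal means cytotoxicity. Cells received compound 16 h after seeding and were exposed for 48 h across five concentrations.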
row,SMILES,Potency
1,COC(=O)c1ccccc1O[C@@H]1O[C@H](CO[C@@H]2OC[C@@H](O)[C@H](O)[C@H]2O)[C@@H](O)[C@H](O)[C@H]1O,inactive
2,N[C@@H](CC(=O)Nc1ccc(Oc2cc(F)c(F)cc2Br)cc1)C(=O)O,inactive
3,C[C@@]12CC3(S(=O)(=O)O)OC(O1)[C@]1(COC(=O)c4ccccc4)[C@H]3C[C@]21O[C@@H]1O[C@H](CO)[C@@H](O)[C@H](O)[C@H]1O,inactive
4,CC(=O)O[C@@H]1[C@H](OC(C)=O)C[C@@]2(C)C(CC[C@@H](C)[C@]23Cc2c(O)cc4c(c2O3)CN([C@@H](CCC(=O)O)C(=O)O)C4=O)C1(C)C (some centres not stated),inactive
5,CCc1cc(CC[C@]2(C3CCCC3)CC(O)=C(Cc3nc4nc(C)cc(C)n4n3)C(=O)O2)cc(CC)n1,inactive
6,CN(C)C(=O)C(O)C(Cc1ccccc1)NC(=O)c1cc2cc(Cl)ccc2[nH]1 (configuration not stated),inactive
7,CCC(C)/C=C(C)/C=C/C1=CC2=CC(=O)C(C)(O)C(OC(C)=O)C2CO1 (configuration not stated),inactive

# Reference: PubChem BioAssay (NCATS)
